Whole data set: some 9,900 sequences, median “r (bound/input frequency ratio)” near 0.7, cut for the highest 2% near 6.5. Only a selection was taken, and the highest values are over-represented in it overall.
B1: ENSMUSG00000029028.98|Lrrc47 (ssRNA)
RNA: GGGAGUUCUACAGUCCGACGAUCGCUUCGAUAUCCGCAUGCUAUGUGGGUGUGCUGUAGAUUCUGUGUAACUGGUUCUUUGCUGUUUCUCUGGGUGUUUUAAGGUGUCUGCUUUUGUCCAGGUGACUGUGGUAAUGUGAGUUUGCAUCAUCAUCAUAGCUCCAAUGUGACUCUCCUGUCUCCUGUCCUCAUGGAUCACUCAGUAACUGCUGGGGAUGUUCUGAAUCAUGUGGCCUGUGGCCGUGCUGGAGAGUCAGGUUGAACGCAGGCAUUCUAUUGAACAGUAUUUAUUUUUCUACAACAUCUCUUGCGGUCGCACUAGUGUGGAAUUCUCGGGUGUCAAGG
B2: ENSMUSG00000090935.301|Synj2bp|248:252 (ssRNA)
RNA: GGGAGUUCUACAGUCCGACGAUCGCUUCGAUAUCCGCAUGCUAGCCUUAGUUGCUAUUUUACAGUACUGUUAAAGGAUCCAUUGGCAUGGGAUGGGAAGCAGCAGGGCCCAAUCAACCAUCAAGACAUCUGAAAAAGAUCAUGUCUCAAGGUGGCACUUGAGCCUUCAAAACUGCUUAACAAUUCUCAGUUUCUAGUGUCAGACAAAAAGCCUAAGGGAAGGAACUGCCCUCCUGGUAGGAUGGACCUGAAUCAGCCUGCUUCUGACUGAGUUAGGAUGAGAAGGCAUUGCAUACGGUUUUCUCUCUUGCGGUCGCACUAGUGUGGAAUUCUCGGGUGUCAAGG
B3: ENSMUSG00000032194.203|Kank2 (ssRNA)
RNA: GGGAGUUCUACAGUCCGACGAUCGCUUCGAUAUCCGCAUGCUACUGCACCUUUCUCUAACUGGGGUUCCUUUCUGGCCCCAGGAUCUCAGUGUGGUUCGUGGGGGGAUUUUGUUGUUGUUUCUUUGUUUCUUUUCUUCAUAAAGAAGAAAAAGGAAACAACUUCUAGAUGUGCCUUGCGAUAGGGAGGACUUUGUCCUCUCAAGUCUCCCUGUCGUAUCCAGAUCACAGCUGAACCCACUGGGCCUUGGCGCCAAACCUCAGCAGGGCAGCAUUGAGACUCAUGGACUAAAGGAAAGUGUUCACUCUUGCGGUCGCACUAGUGUGGAAUUCUCGGGUGUCAAGG
B4: ENSMUSG00000043670.75|Diras1|97:102 (ssRNA)
RNA: GGGAGUUCUACAGUCCGACGAUCGCUUCGAUAUCCGCAUGCUAUUUGAUCCCUGUGGAUCUGAAAACAGGGACCUGGCUAAGGAACUGCUCAUCCCAGUCAGGCCCAGAGAGGUUACCUUGCCUCUCCAUCUCUGUCCCACACACCCCAGCCAUGCCCACUGUCCCUGUCCCUCACAUUCUAUCACUGUGACCUCUGGGGAGUGCCCAUUGACCUCAUCUUCCUUCACUAAUAUCUUAUUUCUUUCACCUGAUCCUGUCCUUUCCCCGUGACCUCUGACCUGUGGCCUUCCCUGGGUCCAGAACUCUUGCGGUCGCACUAGUGUGGAAUUCUCGGGUGUCAAGG
B5: ENSMUSG00000061578.22|Ksr2|4:9;112:122;211:217;222:226 (ssRNA)
RNA: GGGAGUUCUACAGUCCGACGAUCGCUUCGAUAUCCGCAUGCUAACCACACACAUGACGUCACAGAGGCUGUCCACACCUUCGACUUGUACCCCGUUACUCAGGCACGAUCAGGGACCACUCAACUAGGACCAAACUGGGCCAGAGAGGGUCCCAACACACCACACAAGGAGCCACAGACUGAGCACACCACCUCGGACUGUGGAGACCAAGACACAUGCCCAGUGGGCAGACUCAGACUCACACGCUGGACCACACACACCGCAACACACUACACAUGGACAGGGCCAACUGCUAUCCUUCUGCUCUUGCGGUCGCACUAGUGUGGAAUUCUCGGGUGUCAAGG
B6: ENSMUSG00000031028.295|Tub (ssRNA)
RNA: GGGAGUUCUACAGUCCGACGAUCGCUUCGAUAUCCGCAUGCUAUCCCAGGUUGGACACUCGACGAAAGGCACACCUGCUGCAGCAGGUUCUGACACACCUGAGCCAUACAUUGCCAUCAGAGAACCCUCAGCGAGGUAGCCUUUGUUUACAGUCUAGUUUCUAGAGGGCAGUAGGACUUCCAUGCUGGGGCUGGCCUAUCUCCUGAUGAAAGAUUACAGUGCCAUCUCCUUCCCAUAGUUCUGUGUCUGCCCUCCCUCCCUGACUUUAUAGGGAGAAAUCUCCUGACAUUAGAGGUGAUAGAACUCUUGCGGUCGCACUAGUGUGGAAUUCUCGGGUGUCAAGG
B7: ENSMUSG00000031028.549|Tub (ssRNA)
RNA: GGGAGUUCUACAGUCCGACGAUCGCUUCGAUAUCCGCAUGCUAAUAGAUGGACAGCCUGGUUUCCCUUCUCAGCAGUCCUGGCCUCCCCUUCUCUGUAUUCCUUGCCCCAGCUACGAUAUCCUCAUGGGAUUUCAGGAUGCCAGGUGCCAUCAAAGCAUGCUUUUUUGUGGUGCCUAGCACUGUGACUGGGGCCCAACUGCCCUGCAGAGUUGGGACCUUGCACUGCCCUAGACCCUGGCUUUAGAUCUGCUUCAGUCUCCAGAACAGGCUAUGGGAUAGAUUUUUCUUUCAGUUUAUGGCCACUCUUGCGGUCGCACUAGUGUGGAAUUCUCGGGUGUCAAGG
B8: ENSMUSG00000061578.336|Ksr2 (ssRNA)
RNA: GGGAGUUCUACAGUCCGACGAUCGCUUCGAUAUCCGCAUGCUAGGAGUGACCAGUCACCUGCCUCCCAGGGUUCUGCCUUGCCCUUAAGCUAGGGUCCUUCAAGCAUCCACAGACUUAGAGUGUGGUGGUAACAUGCUUGUAAUCCUGGCACUCUGGAGGCUGAGGCAGGAGGAUAACAAGUCUAGACUAUAUAUGAUUUCUGAGGGUCUGUUAGUGAAUAAGUACCUGGAUGACAUGGGACAAGUCCCAGCCUUCCCUGCUCCUGCGCUGCUCUUCCUCUUAUGGGAUAGGGUCUAGGUCAACUCUUGCGGUCGCACUAGUGUGGAAUUCUCGGGUGUCAAGG
B9: ENSMUSG00000061578.503|Ksr2 (ssRNA)
RNA: GGGAGUUCUACAGUCCGACGAUCGCUUCGAUAUCCGCAUGCUAGGGAUUAAAGGUGUGUACCACCAUUGCAAUCUUGAACUCUUGACCAAUAGAAAUCCUAGACUAGUGUUGCUAGGCAACUGACUGUAUUCAGGACACCCAGGGUGGGAGGUGGAUGGAGCUCUUGCCUAACACACACCAAGCCCCAAGUUCCAUCCCCAGUCCCACACAAACCAGAUAUGAUGGUGUGUGCCUAUGUCCCCCACACACGAGAGAGCUGGAGGCAGGAGGAUCAGAAGUUCAGGGCCAUCCUUAAUCAUACACUCUUGCGGUCGCACUAGUGUGGAAUUCUCGGGUGUCAAGG
B10: ENSMUSG00000031028.294|Tub|205:209 (ssRNA)
RNA: GGGAGUUCUACAGUCCGACGAUCGCUUCGAUAUCCGCAUGCUAUAGAUUUCCCAGGUUGGACACUCGACGAAAGGCACACCUGCUGCAGCAGGUUCUGACACACCUGAGCCAUACAUUGCCAUCAGAGAACCCUCAGCGAGGUAGCCUUUGUUUACAGUCUAGUUUCUAGAGGGCAGUAGGACUUCCAUGCUGGGGCUGGCCUAUCUCCUGAUGAAAGAUUACAGUGCCAUCUCCUUCCCAUAGUUCACACACUGCCCUCCCUCCCUGACUUUAUAGGGAGAAAUCUCCUGACAUUAGAGGUGCUCUUGCGGUCGCACUAGUGUGGAAUUCUCGGGUGUCAAGG
B11: ENSMUSG00000032194.156|Kank2|226:232 (ssRNA)
RNA: GGGAGUUCUACAGUCCGACGAUCGCUUCGAUAUCCGCAUGCUAAAAAAAGAAAAAAGGCCAUUCCGGAGUGACUCCCAGCAUCACAGCCCAGAACCUCCUCCUCAAAGGAGAGUAAACAGAGACUGUGAUACUGACCAAGUACAGGCGCUCGCUAUGAAGCCCAUAUGUUCCUGAUUAAGAGCUGGCUGGCCUCAGAGCACUCCCAGAACUAGCUUAAAGUGACAGGCUUUGCUGAAAUCCAAAGGGACAAAAGAGUAGUUUUAUGUUACACACAUUGUUUUUAAUGCCCUGGAGCUCCUGCUCUCUUGCGGUCGCACUAGUGUGGAAUUCUCGGGUGUCAAGG
B12: ENSMUSG00000061578.741|Ksr2 (ssRNA)
RNA: GGGAGUUCUACAGUCCGACGAUCGCUUCGAUAUCCGCAUGCUAUUUAAAUACCUGCUGCAGGCCUCCCAUCUCUGGCUCUUUGUUUCCACUCUGGCCCAAGUUUGAGUCUCCAUAUGGGCCCUUCCUGUCCUCAUGCCCUGCCUGUCUUCAUUCCACCCAUCCACCCUCCUAAGGAUUGGUCUUGUUCCGAGAGUGAUCCUGGUAACGCCAAGCCUCCCUCUGCCCCUGUGUUGGCUUCUGUGACGGACUACCACACACCAAGAGGUUUUUCACAGUGAAGAUGUAUGCUCUCACCAUCCUACCUCUUGCGGUCGCACUAGUGUGGAAUUCUCGGGUGUCAAGG
B13: ENSMUSG00000061578.701|Ksr2|49:53 (ssRNA)
RNA: GGGAGUUCUACAGUCCGACGAUCGCUUCGAUAUCCGCAUGCUAUACUCCCAGAUCUGGGGUGAUCUCUUGAGGUGCCUUCCUGUAGUCUCUACACACAUCUUCUUCUAAGACCACUAAUAACACCGCCUUUCUCCUUGAUCCGGGCCUCAGACCUCUUCAGAGAUUCUUUCUCUGAAUGUACGUGGGGGACUCCAACAGAUGUUGGGAGAAGACUCAAUAUGAGCAUACGGGGUCAUUGUUCAAUCCUGUAUCAAGACCUUGGAGUUGUCUAAGGCUGUGGGUUUUAAAUACCUGCUGCAGGCCUCUUGCGGUCGCACUAGUGUGGAAUUCUCGGGUGUCAAGG

Target: TDP-43 (Homo sapiens, UniProt Q13148 1-414)
Experiment: RNA Bind-n-Seq with designed 260-mer pool; 25 mM Tris-HCl, 150 mM KCl, 3 mM MgCl2, BSA (printed 500 mg/mL), 20 units/mL SUPERase IN; pH not stated; 500 nM RNA pool, 1 h, 4 C; TDP-43 5, 50, 500 nM; high values mean tight binding
Settings: protein: recombinant; tags: SBP (GST cleaved off with PreScission; pGEX-GST-SBP)
Outline: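 Binding (R) is the ratio of each oligo's mapped-read-normalized abundance in the bound fraction to its abundance in the input. To obtain it, SBP-tagged recombinant TDP-43 (5, 50 or 500 nM) on streptavidin beads was incubated with 500 nM of an in vitro-transcribed 260-nt 3′ UTR oligo pool for 1 h at 4 °C in 25 mM Tris-HCl, 150 mM KCl, 3 mM MgCl2, BSA and SUPERase IN. The RNA retained after washing was released with biotin, then reverse transcribed, amplified by PCR and sequenced.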

Chain of TDP-43 (Q13148 whole entry): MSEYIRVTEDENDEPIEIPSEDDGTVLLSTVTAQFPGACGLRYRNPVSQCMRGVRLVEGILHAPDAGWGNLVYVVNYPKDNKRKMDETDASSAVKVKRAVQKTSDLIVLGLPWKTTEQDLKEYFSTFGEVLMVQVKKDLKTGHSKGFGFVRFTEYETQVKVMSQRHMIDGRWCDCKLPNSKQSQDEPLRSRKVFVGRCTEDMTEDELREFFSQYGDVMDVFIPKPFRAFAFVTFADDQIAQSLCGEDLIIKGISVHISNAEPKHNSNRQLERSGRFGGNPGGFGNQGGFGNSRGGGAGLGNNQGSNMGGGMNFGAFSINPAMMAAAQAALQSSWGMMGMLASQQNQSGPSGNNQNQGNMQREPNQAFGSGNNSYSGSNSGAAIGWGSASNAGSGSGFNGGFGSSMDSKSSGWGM

Binder	binding signal
B1	1.29 R (bound/input frequency ratio)
B2	0.248 R (bound/input frequency ratio)
B3	0.26 R (bound/input frequency ratio)
B4	2.78 R (bound/input frequency ratio)
B5	1.84 R (bound/input frequency ratio)
B6	0.563 R (bound/input frequency ratio)
B7	0.419 R (bound/input frequency ratio)
B8	0.934 R (bound/input frequency ratio)
B9	1.74 R (bound/input frequency ratio)
B10	0.471 R (bound/input frequency ratio)
B11	0.257 R (bound/input frequency ratio)
B12	2.01 R (bound/input frequency ratio)
B13	0.26 R (bound/input frequency ratio)

Source: article PMC12864922, “TDP-43 directly inhibits mRNA accumulation in neurites through modulation of mRNA stability”
